Calls of active or inactive are those of the source. Rule for the calls: active = hit-call score of the fitted dose curve at least 0.9, where 1 is the maximum; inactive = score below 0.9. Peptide text beside a SMILES is read from it.

The experiment in a line: ATG_EGR_CIS: Attagene CIS-FACTORIAL HepG2 Assay for human Early Growth Response 1 (EGR1) (AID 2282938). As to conditions: HepG2 Attagene CIS-FACTORIAL EGR reporter mRNA; actives raise or lower the signal. The method, then: ATG_CIS is a cell-based, multiplexed-readout assay that uses HepG2, a human liver cell line, with measurements taken at 24 hours after chemical dosing in a 24-well plate.ATG_EGR_CIS is one of 52 assay component(s) measured or calculated from the ATG_CIS assay. It is designed to make measurements of mRNA induction, a form of inducible reporter, as detected with fluorescence intensity signals by Reverse transcription polymerase chain reaction (RT-PCR) and Capillary electrophoresis technology.Data from the assay component ATG_EGR_CIS was analyzed into 1 assay endpoint. This assay endpoint, ATG_EGR_CIS, was analyzed with bidirectional fitting relative to DMSO as the negative control and baseline of activity. Using a type of inducible reporter, measures of mRNA for gain or loss-of-signal activity can be used to understand the reporter gene at the transcription factor-level as they relate to the gene EGR1. Furthermore, this assay endpoint can be referred to as a primary readout, because this assay has produced multiple assay endpoints where this one serves a reporter gene function. To generalize the intended target to other relatable targets, this assay endpoint is annotated to the dna binding intended target family, where the subfamily is zinc finger.
Human liver HepG2 cells are transiently transfected with multiple reporter transcription units (MRTUs) in 6-well plates using FuGene 6 reagent (Roche; 3 ml FuGene/1 mg DNA). The MRTU constructs are regulated by a cis-regulating element (promoter). […] A major difference between the CIS and TRANS system is that in CIS activities of endogenous TFs are measured, whereas the TRANS assay evaluates changes in activities of exogenous, chimeric NR-Gal4 proteins. […] At the end of 24 hour incubation, total RNA was isolated using TriZol reagent (Invitrogen). The isolated RNA is then reverse-transcribed using oligo(dT) primer and Mo-MLV reverse transcriptase (Invitrogen) with DNAse I (Ambion) treatment for 30 min. The one-tenth of the produced cDNA was amplified by PCR using Taq DNA polymerase (Invitrogen) and two reporter sequence-specific primers. The PCR products were fluorescently labeled by primer extension with 6-arboxyfluorescein (6-FAM) 5'-labeled reporter sequence-specific primer (2 min at 95 C, 20 s at 68 C and 10 min at 72 C) and these products were digested with 5U of HpaI (New England Biolabs) for 2h at 37 C. The fragments were purified using Qiaquick PCR columns (Qiagen), analyzed on an ABI 3130xL genetic analyzer (Applied Biosystems) with peak positions identified by using a set of X-rhodamine (ROX)-labeled MapMarker1000 molecular weight standards (BioVentures). The raw capillary electrophoresis data was processed using Attagraph software (Attagene).
Turning to `CCC(C)C(=O)OC` (stereo not given), the call was inactive.

Turning to `Clc1cccnc1`, the compound was called inactive.

As for `CC(=O)c1ccccc1O`, the outcome was inactive.

`O=C(OCc1ccccc1)c1ccc(O)cc1`: the AC50 (as a rule, the concentration giving half of the maximal activity seen) is 93.4 µM (active).

Consider `C=CC(=O)OCCCCCCOC(=O)C=C`, for which the AC50 is 66.6 µM (active).

As to `C=CCNCC=C`, the compound was called inactive.

Take `CC=C(C)C(C)=O`: the call was inactive.

With `CCCCCCO`, the compound was classed as inactive.

For the compound `Oc1ccccc1Cc1ccccc1O`, the AC50 is 72.5 µM (active).

As to `Cc1c(Cl)cccc1Cl`, the compound was classed as inactive.

Turning to `CCCCNS(=O)(=O)c1ccccc1`, the outcome was inactive.

Take `CCOC(=O)OC(=O)OCC`: the compound was called inactive.

Take `CC(C)c1cccc(C(C)C)c1N`: the result was inactive.

`C=CC(C)(CCC=C(C)C)OC(=O)C=Cc1ccccc1` (stereo not given): the compound was classed as inactive.

Consider `CC/C=C\C/C=C\C/C=C\CCCCCCCC(=O)OC`, for which the compound was called inactive.

In the case of `C=C(C)C1CC=C(C)C(OC(C)=O)C1` (stereo not given), the outcome was inactive.

As for `CCOc1ccc(NC(N)=O)cc1`, the result was inactive.

For the compound `c1ccc(Nc2cccc3ccccc23)cc1`, the AC50 was 46.8 µM (active).

With `O=C1CCCN1C1CCCCC1`, the compound was called inactive.

Regarding `[Cl][Eu]([Cl])[Cl]`, the compound was classed as inactive.

In the case of `CC1=CCC(C(C)C)C=C1` (stereo not given), the result was inactive.

Consider `COC(=O)[C@H](Cc1ccccc1)NC(=O)[C@@H](N)CC(=O)O` (H-Asp-Phe-OMe), for which the compound was classed as inactive.

In the case of `C=CCOC(=O)c1ccc(C(=O)OCC=C)c(C(=O)OCC=C)c1`, the outcome was inactive.

For `CCN1CN(CC)CN(CC)C1`, the result was inactive.

Take `C=CCCCCCCCCOC(C)=O`: the compound was classed as inactive.

On to `Nc1ccc(O)c([N+](=O)[O-])c1`, for which the call was inactive.

For the compound `COC(=O)CC(C)CCC=C(C)C` (stereo not given), the result was inactive.

As for `C=CC(=O)OCCCCCCCC(C)C`, the result was inactive.

Take `CC(=O)OCC=C(C)C`: the outcome was inactive.

`CCC1COC(=O)O1` (stereo not given): the result was inactive.

`C=CCCCCCCCCC=O`: the outcome was inactive.

With `Cc1cc(=O)[nH]c(=O)[nH]1`, the result was inactive.

For the compound `CC(CC(C)C)=NO`, the compound was called inactive.

For `CCCCCCCCCCCCCc1ccccc1`, the outcome was inactive.

With `CCc1cccc(C)c1N(C(=O)CS(=O)(=O)O)C(C)COC` (stereo not given), the compound was classed as inactive.

For `CCCCOC(=O)CCC(C)=O`, the outcome was inactive.

Take `CC(C)C(=O)OCCOc1ccccc1`: the call was inactive.

On to `Cc1ccc(C)c(OCCCC(C)(C)C(=O)O)c1`, for which the compound was called inactive.

`CCOC(=O)[C@H](O)[C@@H](O)C(=O)OCC`: the result was inactive.

Regarding `Cc1ccccc1CCO`, the outcome was inactive.
